Source: PubChem BioAssay (Tox21)
Results filed as inconclusive are left out. A call without a number means that no potency is given here. Active and inactive are the calls of the source. Calls come from the whole dose curve; as a rule, active = well fitted cell-killing curve with a large enough effect in the repeat runs; inconclusive = weak or mixed curves, or effect the other way; inactive = no such curve, though single readings can be large or run the other way.

Assay: qHTS assay to identify small molecule antagonists of the vitamin D receptor (VDR) signaling pathway - cell viability counter screen (AID 743225); note: nearly all actives have a fitted effect of over 50% in size
Conditions: VDR-bla HEK293T viability, CellTiter-Glo luminescence, 16 h; series mostly up to 61 µM
From the text: U.S. Tox21 Program National Center for Advancing Translational Sciences [NCATS] NIH Chemical Genomics Center [NCGC] U.S. Environmental Protection Agency [EPA] National Institutes of Environmental Health Sciences [NIEHS] National Toxicology Program [NTP] U.S. Food and Drug Administration [FDA] Tox21 Assay Overview: The vitamin D receptor (VDR), a member of nuclear hormone receptor superfamily, plays a critical role in calcium homeostasis and bone metabolism. It is also involved in cell differentiation and growth, and thrombogenicity. To identify the compounds that inhibit VDR signaling, the VDR-UAS-bla HEK 293T cell line (Invitrogen, Carlsbad, CA, USA) containing a beta-lactamase reporter gene under the control of an upstream activator sequence (UAS) was used to screen the Tox21 10K compound library. The cytotoxicity of the Tox21 compound library against the VDR-bla cell line was tested in parallel by measuring the cell viability using CellTiter-Glo assay (Promega, Madison, WI) in the same wells.
Tox21 Assay Protocol Summary: VDR-bla cells were dispensed at 2,000 cells/5 uL of assay medium per well into black wall/clear-bottom 1536-well plates using a Multidrop Combi (Thermo Fisher Scientific, Waltham, MA) dispenser. After the assay plates were incubated at a 37C and 5% CO2 for 4 h, 23 nL of compounds dissolved in DMSO, positive controls or DMSO only was transferred to the assay plate by a Pintool station (Kalypsys, San Diego, CA), followed by addition of 1 uL of 1-alpha, 25-Dihydroxy Vitamin D3 (3 nM, final concentration in the wells) using a Bioraptr Flying Reagent Dispenser (FRD) workstation (Beckman Coulter, Indianapolis, IN). The plates were incubated at 37C and 5% CO2 for 16 h, and then 1 uL of LiveBLAzerTM B/G FRET substrate was added using a Bioraptr FRD. The plates were incubated at room temperature for 2 h and fluorescence intensity was measured by an Envision plate reader (PerkinElmer, Shelton, CT). For cell viability readout that measures cytotoxicity, 3 ul/well of CellTiter-Glo reagent was added into the assay plates using a Bioraptr FRD. After 30 min incubation at room temperature, the luminescence intensity in the plates was measured using a ViewLux plate reader (PerkinElmer).

SMILES	Potency
C(COCC1CO1)OCC1CO1 (stereo not given)	inactive
Cc1cccc2sc3nncn3c12	inactive
C#CCOC(=O)/C=C(C)/C=C/CC(C)CCCC(C)C (stereo not given)	inactive
CCOC(=O)C(Cl)Cc1cc(-n2nc(C)n(C(F)F)c2=O)c(F)cc1Cl (stereo not given)	inactive
N[C@@H](Cc1ccc(Oc2cc(I)c(O)c(I)c2)c(I)c1)C(=O)O	inactive
Nc1c(Cl)c(F)nc(OCC(=O)O)c1Cl	inactive
O=S1(=O)OCCO1	inactive
CCCN1CCC[C@@H]2Cc3nc(N)ncc3C[C@H]21	inactive
O=CCCl	inactive
C=C(C)[C@H]1CN[C@H](C(=O)O)[C@H]1CC(=O)O	inactive
CNC(=O)Oc1ccccc1C(C)C	inactive
CCNc1nc(Cl)nc(NC(C)(C)C)n1	inactive
OP(O)c1ccccc1	inactive
CCN1CCCC1CNC(=O)C(O)(c1ccccc1)c1ccccc1 (stereo not given)	inactive
O=c1[nH]c2ccccc2n1C1CCNCC1	inactive
O=C(CCl)NCO	inactive
CCC1(c2cccc(O)c2)CCCCN(C)C1 (stereo not given)	inactive
CC[C@@H](CO)NC(=O)[C@@H]1C=C2c3cccc4[nH]cc(c34)C[C@H]2N(C)C1	inactive
NNCc1ccccc1	inactive
O=C(O)c1c(Cl)ccc2cc(Cl)cnc12	inactive

SMILES	Potency
CC1=C2[C@H]3OC(=O)[C@@H](C)[C@@H]3CC[C@@]2(C)C=CC1=O	inactive
OCC(Cl)CCl (stereo not given)	inactive
CNC(=O)NC(O)C(Cl)(Cl)Cl (stereo not given)	inactive
CC(C)NCC(O)c1ccc([N+](=O)[O-])cc1 (stereo not given)	inactive
c1cncc([C@@H]2CCCCN2)c1	inactive
CC(C)N(Cc1ccccc1)C(=O)C(C)(C)C	inactive
O=C(O)C(Br)(Br)Br	inactive
CC(C)(N)Cc1ccccc1Cl	inactive
CS(=O)(=O)c1ccc(C(=O)C2C(=O)CCCC2=O)c(Cl)c1COCC(F)(F)F	inactive
CCOP(=S)(OCC)Oc1ccc(Cl)cc1Cl	inactive
CC(C)(O)C(Cl)(Cl)Cl	inactive
O=C1CCCCC1Cl (stereo not given)	inactive
O=C(Cl)C(Cl)Cl	inactive
C[C@]12C=CC(=O)C=C1CC[C@@H]1[C@@H]2CC[C@@]2(C)[C@H]1CC[C@]2(C)O	inactive
ClC1=C(Cl)C2(Cl)C(CBr)CC1(Cl)C2(Cl)Cl (stereo not given)	inactive
C[C@@H](N)[C@@H](O)c1ccccc1	inactive
CCOC1Oc2ccc(OS(C)(=O)=O)cc2C1(C)C (stereo not given)	inactive
CCC1(c2ccccc2)C(=O)N(COC)C(=O)N(COC)C1=O	inactive
Cl/C=C/CCl	inactive
CCN(CC)CCOC(=O)C(O)(c1ccccc1)c1ccccc1	inactive
